What all share (design): species or system human, MV4-11 + K-562 + COLO205 + SK-N-BE2 + OVCAR-8
For one assay, the system named is CSNK1E. Conditions: compound concentrations:0.3nM, 1nM, 3nM, 10nM, 30nM, 100nM, 300nM, 1000nM,R2:0.89444069129231096,slope:0.86279178326481998,EC50 Standard Error, by the legend:Standard error of the EC50 estimation as provided by the drc package.
In the next assay the test system is MAPK14. Conditions: compound concentrations:0.3nM, 1nM, 3nM, 10nM, 30nM, 100nM, 300nM, 1000nM,R2:0.95433345689641902,slope:0.62517275376181303,EC50 Standard Error, by the legend:Standard error of the EC50 estimation as provided by the drc package.
The test system of a further assay is MAPKAPK2. Conditions: compound concentrations:0.3nM, 1nM, 3nM, 10nM, 30nM, 100nM, 300nM, 1000nM,R2:0.91890870064253904,slope:1.05096662120135,EC50 Standard Error, by the legend:Standard error of the EC50 estimation as provided by the drc package.
In the next assay the test system is RIPK2. As to conditions: compound concentrations:0.3nM, 1nM, 3nM, 10nM, 30nM, 100nM, 300nM, 1000nM,R2:0.98843771673654501,slope:0.97698272947785902,EC50 Standard Error, by the legend:Standard error of the EC50 estimation as provided by the drc package.
Another assay has as its system RIPK3. As to conditions: compound concentrations:0.3nM, 1nM, 3nM, 10nM, 30nM, 100nM, 300nM, 1000nM,R2:0.88646274803772895,slope:5.0878054739021197,EC50 Standard Error, by the legend:Standard error of the EC50 estimation as provided by the drc package.
For another assay, the system named is SPR. As to conditions: compound concentrations:0.3nM, 1nM, 3nM, 10nM, 30nM, 100nM, 300nM, 1000nM,R2:0.99512909296274499,slope:1.24359258072984,EC50 Standard Error, by the legend:Standard error of the EC50 estimation as provided by the drc package.
In the next assay the test system is TGFBR2. As to conditions: compound concentrations:0.3nM, 1nM, 3nM, 10nM, 30nM, 100nM, 300nM, 1000nM,R2:0.95772159417417102,slope:0.90025260883160396,EC50 Standard Error, by the legend:Standard error of the EC50 estimation as provided by the drc package.
The test system of another assay is PRKD1. As to conditions: read-out: apparent Kd, n = 1.
A further assay concerns HSP90B1. Conditions: read-out: apparent Kd; compound concentrations:100 nM and 1000 nM (sheet 'Samples'); n = 1.
The subject of another assay is TESK2. Conditions: read-out: apparent Kd; compound concentrations:100 nM and 1000 nM (sheet 'Samples'); n = 1.
The test system of the next assay is PRKACG. Conditions: compound concentrations:0.3nM, 1nM, 3nM, 10nM, 30nM, 100nM, 300nM, 1000nM,R2:0.71933853436235096,slope:7.8735043887932097,EC50 Standard Error, by the legend:Standard error of the EC50 estimation as provided by the drc package.
The next assay relates to IGF1R. As to conditions: read-out: apparent Kd, compound concentrations: 100 nM and 1000 nM (sheet 'Samples'), n = 1.
For the next assay, the system named is INSR. Conditions: read-out: apparent Kd, compound concentrations: 100 nM and 1000 nM (sheet 'Samples'), n = 1.
In another assay the test system is NEK2. As to conditions: read-out: apparent Kd, compound concentrations: 100 nM and 1000 nM (sheet 'Samples'), n = 1.
The next assay relates to AGK. Conditions: read-out: apparent Kd, compound concentrations: 100 nM and 1000 nM (sheet 'Samples'), n = 1.
The test system of a further assay is BMPR1A. As to conditions: read-out: apparent Kd, n = 1.
In another assay the test system is ERBB3. As to conditions: read-out: apparent Kd, compound concentrations: 100 nM and 1000 nM (sheet 'Samples'), n = 1.
In the next assay the test system is PIK3C2B. Conditions: read-out: apparent Kd, compound concentrations: 100 nM and 1000 nM (sheet 'Samples'), n = 1.
The subject of the next assay is PYGL. As to conditions: read-out: apparent Kd, compound concentrations: 100 nM and 1000 nM (sheet 'Samples'), n = 1.
The test system of another assay is ZAK. Conditions: read-out: apparent Kd, compound concentrations: 100 nM and 1000 nM (sheet 'Samples'), n = 1.
Where [1] appears, read: compound concentrations:100 nM and 1000 nM (sheet 'Samples').

Molecules are shown by their SMILES. Like-named read-outs stand apart in the source and are kept apart here.
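For EC50 in this document: competition pulldown with Kinobeads ε in cell lysates, inhibitor preincubated 45 min at 4 °C, bound kinases quantified by LC–MS/MS against DMSO control.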
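For Kd in this document: competition pulldown with Kinobeads ε in cell lysates, inhibitor preincubated 45 min at 4 °C, bound kinases quantified by LC–MS/MS against DMSO control.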

A word on the EC50: it is the midpoint of the concentration-response curve. On to `Cl.NCc1ccc(-c2nc(-c3ccc(Cl)c(O)c3)c(-c3ccncc3)[nH]2)cc1` [SB-476429-A], for which the EC50 was 642 nM with CSNK1E; 174 nM in the assay with MAPK14; 174 nM in the assay on MAPKAPK2; 55.9 nM with RIPK2; 296 nM with RIPK3; 32.8 nM in the assay on SPR. Moreover, the concentration for a half-maximal effect (EC50) in the assay on TGFBR2 is 871 nM. Also, the Kd in the assay with CSNK1E (read-out: apparent Kd) is 642 nM; in the assay on MAPK14 (read-out: apparent Kd) it was 174 nM; in the assay on MAPKAPK2 (read-out: apparent Kd), 174 nM; with RIPK2 (read-out: apparent Kd), 28.8 nM; in the assay on RIPK3 (read-out: apparent Kd), 289 nM; in the assay on SPR (read-out: apparent Kd), 32.8 nM. For the same molecule, the Kd in the assay with TGFBR2 (read-out: apparent Kd) is 767 nM.
With `CCn1c(-c2nonc2N)nc2c(-c3ccccc3)ncc(OCCCN)c21.CCn1c(-c2nonc2N)nc2c(-c3ccccc3)ncc(OCCCN)c21.O=C(O)C(F)(F)F.O=C(O)C(F)(F)F` [GSK260205A], in the assay with PRKD1 (compound concentrations: 100 nM and 1000 nM (sheet 'Samples'), CATDS: 2.9847294929188299E-2), the potency estimated from few doses is 1340 nM.
For the molecule `Cc1cccc(-c2nc(Nc3ccncc3)c3sccc3n2)n1` [GW869641X], the potency estimated from few doses in the assay on HSP90B1 was 1250 nM; in the assay with TESK2, 1880 nM.
With `CCn1c(-c2nonc2N)nc2c(C#CC(C)(C)O)nc(OCCNC)cc21.Cl` [GSK949675A], in the assay on PRKACG, the EC50 was 303 nM. Besides, in the assay on PRKACG (read-out: apparent Kd), the Kd is 262 nM.
For the molecule `COc1ccc(Nc2ncc(C#N)c(Nc3ccccc3C(N)=O)n2)cc1N1CCN(C)CC1.Cl` [GSK1558669A], the results for the potency estimated from few doses in the assay on IGF1R (CATDS: 6.9220248980982396E-3), in the assay on INSR (CATDS: 7.0439666537016601E-3) and in the assay on NEK2 (CATDS: 6.7574361761292799E-3) were 752 nM, 692 nM and 849 nM, respectively.
On to `Cn1ncc2c(N)ncnc21` [SKF-18267], for which the potency estimated from few doses in the assay on AGK (CATDS: 3.9029734313372399E-3) was 1420 nM; in the assay with BMPR1A (compound concentrations: 100 nM and 1000 nM (sheet 'Samples'), CATDS: 5.9129989995003003E-3) it was 595 nM; in the assay with ERBB3 (CATDS: 3.9998602619286698E-3), 1340 nM; with IGF1R (CATDS: 4.3813441316225901E-3) it was 1080 nM; in the assay with INSR (CATDS: 4.5573832930641796E-3), 986 nM; in the assay on NEK2 (CATDS: 4.6073088162857699E-3) it was 964 nM. In addition, the potency estimated from few doses with PIK3C2B (CATDS: 6.2624130491241497E-3) was 539 nM; in the assay with PYGL (CATDS: 4.6532954394714601E-3), 943 nM; in the assay on ZAK (CATDS: 4.0930423662174304E-3) it was 1260 nM.
For `O=C1NC(=O)C(N2CCc3ccccc32)=C1c1ccccc1Cl` [SB-373598], in the assay with PRKD1 (setting [1]), the potency estimated from few doses was 1580 nM.
On to `CCn1c(-c2nonc2N)nc2c(C#CC(C)(C)O)nc(OCCN)cc21.CCn1c(-c2nonc2N)nc2c(C#CC(C)(C)O)nc(OCCN)cc21.Cl.Cl` [GSK902056A], for which the potency estimated from few doses in the assay with HSP90B1 was 769 nM.
Consider `Cl.Cl.NC(CNC(=O)c1cc(Br)c(-c2ccnc3[nH]ccc23)s1)c1ccccc1.NC(CNC(=O)c1cc(Br)c(-c2ccnc3[nH]ccc23)s1)c1ccccc1` (stereo not shown) [GSK1322949A], for which the potency estimated from few doses in the assay on AGK (CATDS: 3.3484364918531399E-2) is 953 nM.
For the molecule `CNCc1ccc(-c2cc(-c3nc(-c4ccc(S(=O)(=O)C(C)C)cc4)cnc3N)on2)cc1` [VE-822], the potency estimated from few doses in the assay on BMPR1A (setting [1]) is 764 nM.
`CCn1c(-c2cccnc2O)nc2cnccc21` [SB-736715]: the potency estimated from few doses in the assay on PYGL (CATDS: 1.35129561389799E-2) is 1630 nM.
Regarding `Nc1nc(Nc2ccccc2)cc(-c2ccc3c(N)n[nH]c3c2)n1` [GSK2225749A], the potency estimated from few doses in the assay with TESK2 is 1620 nM.
For `CC(C)N1CC(=O)N(C)c2cnc(Nc3cccc(S(=O)(=O)CCN4CCOCC4)c3)nc21` [BI00009348], the potency estimated from few doses in the assay with ZAK (CATDS: 5.0114665499168799E-2) is 1820 nM.
As to `CNc1nccc(-c2ccc3c(N)n[nH]c3c2)n1` [GSK2206003A], the potency estimated from few doses in the assay on ERBB3 (CATDS: 5.0565668903585798E-2) is 1580 nM.
Turning to `CCC(CC)(CC)n1cnc2c(N)ncnc21` [SKF-97620], the potency estimated from few doses in the assay on PIK3C2B (CATDS: 4.5061031673298398E-2) is 395 nM.
